Test results from PubChem BioAssay AID1259399 (Fisher Drug Discovery Resource Center, 2018).
About 240 (0.15%) of roughly 160,000 compounds were called active. The list comes from a sample in which actives are over-represented; it also holds similar structures and randomly drawn compounds. Values without a mark were called inactive. No stated cut-off is given here; in the data, active means inhibition above about 40%; inactive means the rest.

molecular target: Cyclic GMP-AMP synthase (Mus musculus) (UniProt Q8C6L5); experiment: inhibition of Mus musculus cGAS, primary biochemical chemiluminescence screen (AID 1259399); conditions: recombinant cGAS, Kinase-Glo ATP depletion luminescence; at 12.5 µM; hits give high values;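 further: 0% = negative control wells and 100% = reference inhibitor with no enzyme activity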
Sequence (Q8C6L5 whole entry, looked up): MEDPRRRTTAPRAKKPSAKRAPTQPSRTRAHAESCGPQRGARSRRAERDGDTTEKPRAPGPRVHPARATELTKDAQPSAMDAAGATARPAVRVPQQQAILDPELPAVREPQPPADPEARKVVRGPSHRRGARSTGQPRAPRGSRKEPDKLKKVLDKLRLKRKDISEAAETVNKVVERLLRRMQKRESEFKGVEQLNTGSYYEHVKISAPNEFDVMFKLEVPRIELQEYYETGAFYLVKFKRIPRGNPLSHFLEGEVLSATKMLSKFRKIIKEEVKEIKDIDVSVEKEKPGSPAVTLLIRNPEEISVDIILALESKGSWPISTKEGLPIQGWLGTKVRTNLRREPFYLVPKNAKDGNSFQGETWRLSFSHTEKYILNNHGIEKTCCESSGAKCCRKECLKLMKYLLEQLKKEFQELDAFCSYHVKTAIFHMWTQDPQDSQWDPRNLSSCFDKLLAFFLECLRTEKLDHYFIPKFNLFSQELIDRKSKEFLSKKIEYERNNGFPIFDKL

Compound	inhibition
Cc1ccc(C)c(N2CCN(C(=O)c3cccc(F)c3)C(C)C2=O)c1 (centres undefined)	-1.42%
COc1ccc(/C=C/C(=O)N2CCC3(CC2)CC3C(=O)N2CCN(c3ccccn3)CC2)cc1OC (centres undefined)	-22.2%
COc1cc(C=C2N=C(C(C)(C)C)OC2=O)ccc1OC(F)F	1.97%
COc1ccc(CCN(Cc2ccc(C)o2)C(=O)CN(CCN2CCCC2)C(=O)c2ccccc2C)cc1OC	-4.1%
CCn1c(SCc2ccccc2OC(F)F)nnc1-c1c2c(nc3ccccc13)CCC2	-4.53%
Cc1ccccc1-n1cc(CN(C)C(=O)c2cn(Cc3cccc4ccccc34)nn2)cn1	-7.32%
Cc1cc(C)n(-c2ccc(N3CCN(S(=O)(=O)c4ccc(C)c(C)c4)CC3)nn2)n1	-8.08%
COc1ccc(-n2ccnc(SCc3ccc(C)cc3)c2=O)cc1Cl	-6.1%
Cc1cnc(C(=O)N2CC(c3ccncc3)C2)cn1	-13.8%
CCOC(=O)C1=C(C)N=c2s/c(=C\c3ccc(Cl)c(Cl)c3)c(=O)n2C1c1cccs1 (centres undefined)	-4.71%
CCc1nc2c(OCCOc3ccc(F)cc3)cccn2c1N(C)C(=O)c1ccncc1	-2.55%
N#Cc1ccc(-c2csc(NC(=O)c3cc([N+](=O)[O-])ccc3Cl)n2)cc1	-5.77%
NCCOCc1ccc(-c2ccc(F)c(CO)c2)cc1	-21.2%
Cc1c[nH]c(=O)n1-c1ccc(C(=O)Nc2cc(Cl)c(N)c(Cl)c2)cc1	-14.6%
COc1cccc(C(=O)N(Cc2cccc(OS(=O)(=O)c3ccc(F)cc3)c2)Cc2ccco2)c1	-0.277%
COc1cccc(Cc2c(C)nc(C)nc2N2CCN(S(=O)(=O)c3ccc(NC(C)=O)cc3)CC2)c1	-9.89%
CCc1nc2c(OCC(N)=O)cccn2c1N(C)C(=O)c1ccc(OC)cc1	-2.96%
COc1cc(CN(C)C(=O)c2c(C)noc2-c2ccccc2Cl)cc(OC)c1OC	2.4%
OC(COCc1ccccc1)CN(Cc1ccc(F)cc1)CC1CC(c2ccc3c(c2)OCO3)=NO1 (centres undefined)	-4.2%
COc1ccc(C(=O)N(Cc2ccc(F)cc2)Cc2cc(NC(=O)c3ccco3)ccc2N(C)C)cc1	-0.342%
COCCCN1COc2ccc3c(=O)c(Oc4ccc(OC)cc4)coc3c2C1	-1.41%
CC1c2cccn2CCN1Cc1ccc(C#N)cc1F (centres undefined)	-13.4%
COCCN1C(=O)C(c2c(C(C)C)[nH]n(-c3ccc(Cl)c(Cl)c3)c2=O)=C([n+]2ccccc2)C1=O	-8.94%
O=C(Cc1ccccc1)N1CC(=O)N(Cc2ccco2)CC(O)C1 (centres undefined)	-3.15%
CC(C)c1nnsc1C(=O)N1CCC2(CC1)C(=O)NCCN2C	-8.76%
CCc1ccc(NC(=O)CSc2nccn3nc(-c4ccc(C)cc4)cc23)cc1	-6.93%
COc1ccc(C)cc1S(=O)(=O)Nc1ccccc1C(=O)NCc1cccc(Cl)c1	-4.63%

Compound	inhibition
Cc1ccc(NC(=O)c2ccc(CSc3nc(Cl)cc(N4CCN(C/C=C/c5ccccc5)CC4)n3)cc2)cc1C	-2.86%
COCCCn1c(CN2CCCC(C(=O)c3ccccc3)C2)cnc1S(C)(=O)=O (centres undefined)	-11%
CC(C)N(C(=O)CN1CCN(C(=O)c2cn(C)cc3c(=O)n(-c4ccccc4)nc2-3)CC1)C(C)C	-8.86%
COc1ccc(N2C(=O)c3cccc4cccc(c34)C2=O)cc1OC	-7.45%
COc1cc([N+](=O)[O-])ccc1NC(=O)C(C)Nc1ccc2nc(C)sc2c1 (centres undefined)	-7.43%
CCOC(=O)C1(Cc2ccc(OC)cc2)CCN(C(=O)C2CCCC2)CC1	-2.47%
CCCOc1nn(CCC)cc1C(=O)Nc1nccs1	-6.36%
O=c1cc(-c2ccc(F)cc2)ncn1Cc1cccc2ccccc12	5.38%
O=C(O)CN1C(=O)/C(=C\c2ccc(F)c(Br)c2)SC1=S	49.9% (active)
Cc1ccc(C)c(NC(=O)Cn2nc3c(=O)n(-c4ccc(Br)cc4)ccn3c2=O)c1	-5.88%
O=C(CN1CCCC1Cn1cccn1)NCCc1ccc(F)cc1 (centres undefined)	-4.22%
O=C(NNc1nc2c(Cl)cccc2s1)c1cc(=O)c2ccccc2o1	4.02%
COc1ccc(-c2nnc3ccc(OCCNS(=O)(=O)c4cccs4)nn23)cc1	-9.21%
Cc1ccc(N(CCCCN2C(=O)c3ccccc3C2=O)C(=O)/C=C/c2ccccc2Cl)cc1	-4.6%
C=CCN(Cc1cccnc1)C(=O)C1CCCN1C(=O)C1CCCCC1 (centres undefined)	-14.1%
CC(C)Nc1cc(N2CC(c3ccccn3)C2)ncn1	-15.6%
COc1ccc(OC)c(CC(=O)NC2CC(C)(C)Cc3c2cnn3-c2cccc(F)c2)c1 (centres undefined)	-9.44%
CCOC(=O)c1ccccc1NC(=O)CSc1nnc(C)c2cnn(-c3ccccc3OC)c12	-1.28%
O=C(N1CCC(n2cnc3ccccc32)CC1)C1(c2ccccc2)CC1	-5.7%
CC(C)(C)c1cc2nc(-c3ccccc3F)cc(C(=O)NC3CC3)n2n1	-7.68%
COc1ncccc1-c1cc2c(cn1)nc(NCc1cccc(C)c1)n2C	-6.3%
Cc1nc(N2CCOCC2)ncc1-c1cc(=O)[nH]c(N2CCc3ccccc3C2)n1	-6.34%
O=C(Nc1ccc(-c2ccccc2)cc1)N[C@@H](Cc1ccccc1)C(=O)N1CCC(C(=O)N2CCOCC2)CC1	1.19%
Cc1cc(=O)[nH]c(SCC(N)=O)c1C#N	71.9% (active)
Cc1oc(-c2ccc(C(F)(F)F)cc2)nc1CN(C)CC1COc2ccccc2O1 (centres undefined)	-4.73%
O=c1c(O)c(Br)ccc2c(Br)c(O)c(O)c(O)c12	71.1% (active)
COCC(=O)Nc1cccc(-n2nc(OCCc3ccc(OC)cc3)nc2-c2ccc(C(F)(F)F)cc2)c1	-3.56%
